Laboratory results from PubChem BioAssay (NCI).
The panel holds about 83,000 compounds, 20% with a hit somewhere; the sample as a whole holds those more often.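 A percent growth of 40 corresponds to 60% growth inhibition; 0 means no net growth; -100 means all cells died. Active threshold: below 10.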 Activity calls are given as the source filed them.

How the values were obtained:
Assay in all cases: NCI-60 one-dose screen, 48 h (100 = growth as untreated, 0 = no growth, -100 = all killed)
Settings in all cases: 10 µM unless noted
HCT-15 colon = tested on: HCT-15 colon
HT29 colon = tested on: HT29 colon
SNB-75 CNS = tested on: SNB-75 CNS
SNB-19 CNS = tested on: SNB-19 CNS
U251 CNS = tested on: U251 CNS
PC-3 prostate = tested on: PC-3 prostate
SK-MEL-5 melanoma = tested on: SK-MEL-5 melanoma
UACC-62 melanoma = tested on: UACC-62 melanoma
LOX IMVI melanoma = tested on: LOX IMVI melanoma
SK-MEL-28 melanoma = tested on: SK-MEL-28 melanoma
EKVX NSCLC = tested on: EKVX NSCLC
SN12C renal = tested on: SN12C renal
UO-31 renal = tested on: UO-31 renal
TK-10 renal = tested on: TK-10 renal
ACHN renal = tested on: ACHN renal
CAKI-1 renal = tested on: CAKI-1 renal
A498 renal = tested on: A498 renal
CCRF-CEM leukemia = tested on: CCRF-CEM leukemia
MOLT-4 leukemia = tested on: MOLT-4 leukemia

Measured: growth

FC(F)(F)c1ccc(CNc2ccc(Cc3c[nH]c4ncc(Cl)cc34)cn2)cn1
active: HT29 colon 2.92% | SNB-75 CNS 9.21% | SK-MEL-5 melanoma -59.8% | UACC-62 melanoma 6.74% | MOLT-4 leukemia 7.19%
inactive: HCT-15 colon 19.9% | SNB-19 CNS 37% | U251 CNS 18.2% | PC-3 prostate 18.3% | LOX IMVI melanoma 15.2% | SK-MEL-28 melanoma 17.8% | EKVX NSCLC 30.3% | SN12C renal 52.2% | UO-31 renal 10.7% | TK-10 renal 18.3% | ACHN renal 31.6% | CAKI-1 renal 25.2% | A498 renal 18.3% | CCRF-CEM leukemia 23.4%

CN1CCC(COc2cnc(-c3cccc(Cn4nc(-c5cccc(C#N)c5)ccc4=O)c3)nc2)CC1
active: HT29 colon -38.5% | SK-MEL-28 melanoma -13.2%
inactive: HCT-15 colon 12.4% | SNB-75 CNS 72.9% | SNB-19 CNS 78.2% | U251 CNS 16.4% | PC-3 prostate 67.8% | SK-MEL-5 melanoma 43.2% | UACC-62 melanoma 95.1% | LOX IMVI melanoma 34.2% | EKVX NSCLC 58.6% | SN12C renal 82.2% | UO-31 renal 77.8% | TK-10 renal 102% | ACHN renal 74.4% | CAKI-1 renal 79% | A498 renal 95.1% | CCRF-CEM leukemia 34.7% | MOLT-4 leukemia 55.2%

CC[C@@H]1C(=O)N(C)c2cnc(Nc3ccc(C(=O)NC4CCN(C)CC4)cc3OC)nc2N1C1CCCC1
active: HCT-15 colon 4.6% | HT29 colon -3.91% | SNB-75 CNS -0.626% | SK-MEL-5 melanoma -80.6% | LOX IMVI melanoma -73.5% | SN12C renal 2.27% | A498 renal -28.3% | CCRF-CEM leukemia -0.208% | MOLT-4 leukemia -14%
inactive: SNB-19 CNS 31.3% | U251 CNS 12.7% | PC-3 prostate 28% | UACC-62 melanoma 11.6% | SK-MEL-28 melanoma 34.4% | EKVX NSCLC 31.6% | UO-31 renal 13.4% | TK-10 renal 14.9% | ACHN renal 21.2% | CAKI-1 renal 23%

CCCNC(=O)c1cn2ncnc(Nc3cc(C(=O)NC4CC4)ccc3C)c2c1C
inactive: HCT-15 colon 87.2% | HT29 colon 81.9% | SNB-75 CNS 74.6% | SNB-19 CNS 70.7% | U251 CNS 77.2% | PC-3 prostate 74.3% | SK-MEL-5 melanoma 38.2% | UACC-62 melanoma 49.1% | LOX IMVI melanoma 40.1% | SK-MEL-28 melanoma 30.1% | EKVX NSCLC 87.2% | SN12C renal 88.4% | UO-31 renal 45.2% | TK-10 renal 104% | ACHN renal 58.6% | CAKI-1 renal 67.6% | A498 renal 56.9% | CCRF-CEM leukemia 73.9% | MOLT-4 leukemia 92.6%

COc1cc2c(Oc3ccc4[nH]c(C)cc4c3F)ncnc2cc1OCCCN1CCCC1
active: A498 renal 2.51%
inactive: HCT-15 colon 99.4% | HT29 colon 83.9% | SNB-75 CNS 50.9% | SNB-19 CNS 88.2% | U251 CNS 63.2% | PC-3 prostate 103% | SK-MEL-5 melanoma 104% | UACC-62 melanoma 103% | LOX IMVI melanoma 85.8% | SK-MEL-28 melanoma 95.8% | EKVX NSCLC 95.4% | SN12C renal 91.9% | UO-31 renal 45.3% | TK-10 renal 90.8% | ACHN renal 68.2% | CAKI-1 renal 58.9% | CCRF-CEM leukemia 106% | MOLT-4 leukemia 62.9%

C=CC(=O)Nc1cccc(Oc2nc(Nc3ccc(N4CCN(C)CC4)cc3)nc3ccsc23)c1
inactive: SNB-19 CNS 12.8% | EKVX NSCLC 16.4% | A498 renal 33.6%
active: HCT-15 colon -21.9% | HT29 colon -60% | SNB-75 CNS -81.1% | U251 CNS -84.7% | PC-3 prostate -44.5% | SK-MEL-5 melanoma -97.2% | UACC-62 melanoma -78.2% | LOX IMVI melanoma -85% | SK-MEL-28 melanoma -91.6% | SN12C renal -70.6% | UO-31 renal -89.6% | TK-10 renal -79% | ACHN renal -96.6% | CAKI-1 renal -71.4% | CCRF-CEM leukemia 1.89% | MOLT-4 leukemia -37.7%

CO[C@H]1C[C@@H]2CC[C@@H](C)[C@@](O)(O2)C(=O)C(=O)N2CCCC[C@H]2C(=O)O[C@H]([C@H](C)C[C@@H]2CC[C@@H](O)[C@H](OC)C2)CC(=O)[C@H](C)/C=C(\C)[C@@H](O)[C@@H](OC)C(=O)[C@H](C)C[C@H](C)\C=C/C=C/C=C/1C
active: MOLT-4 leukemia 6.08%
inactive: HCT-15 colon 30.2% | HT29 colon 18.7% | SNB-75 CNS 11% | SNB-19 CNS 39.4% | U251 CNS 23.4% | PC-3 prostate 32.6% | SK-MEL-5 melanoma 14.2% | UACC-62 melanoma 39.2% | LOX IMVI melanoma 26.7% | SK-MEL-28 melanoma 38.8% | EKVX NSCLC 35.8% | SN12C renal 44.3% | UO-31 renal 20.7% | TK-10 renal 43.5% | ACHN renal 39.5% | CAKI-1 renal 39.6% | A498 renal 13.8% | CCRF-CEM leukemia 22.1%

COc1cc2nccc(Oc3ccc(NC(=O)C4(C(=O)Nc5ccc(F)cc5)CC4)cc3)c2cc1OC
active: HCT-15 colon 5.75% | HT29 colon -19.1% | SNB-75 CNS -18.9% | SK-MEL-5 melanoma 3.39% | UACC-62 melanoma -12.2% | LOX IMVI melanoma -71.2% | SK-MEL-28 melanoma 1.37% | SN12C renal 9.57% | UO-31 renal -19.2% | ACHN renal 4.85% | CAKI-1 renal -14.9% | A498 renal -44.2%
inactive: SNB-19 CNS 29.9% | U251 CNS 25.1% | PC-3 prostate 20.8% | EKVX NSCLC 23.4% | TK-10 renal 15.1% | CCRF-CEM leukemia 19.1% | MOLT-4 leukemia 11.6%

CCCCOc1nc2cc(Cl)ccc2cc1/C=C/c1cc(/C=C/c2cc3ccc(Cl)cc3nc2OCCCC)n(-c2ccccc2)n1
inactive: HCT-15 colon 112% | HT29 colon 88.9% | SNB-19 CNS 69.9% | U251 CNS 43.2% | PC-3 prostate 86.3% | SK-MEL-5 melanoma 106% | UACC-62 melanoma 72.7% | LOX IMVI melanoma 86.2% | SK-MEL-28 melanoma 112% | EKVX NSCLC 113% | SN12C renal 94% | UO-31 renal 89.9% | TK-10 renal 91.4% | ACHN renal 75.6% | CAKI-1 renal 78.5% | A498 renal 97.9% | CCRF-CEM leukemia 98.9% | MOLT-4 leukemia 84.8%
active: SNB-75 CNS -17.4%

Cc1cc([C@@H](C)Nc2ccccc2C(=O)O)c2nc(N3CCOCC3)cc(=O)n2c1
inactive: HCT-15 colon 44.5% | HT29 colon 35.9% | SNB-19 CNS 52.8% | U251 CNS 55.4% | PC-3 prostate 30.5% | SK-MEL-5 melanoma 52.5% | UACC-62 melanoma 14% | LOX IMVI melanoma 30.1% | SK-MEL-28 melanoma 43.9% | EKVX NSCLC 61.7% | SN12C renal 44.1% | UO-31 renal 15.7% | TK-10 renal 42.6% | ACHN renal 46.3% | CAKI-1 renal 18.9% | CCRF-CEM leukemia 23.5% | MOLT-4 leukemia 20.6%
active: SNB-75 CNS -19.5% | A498 renal -36.7%

CNC(=O)c1cnc(C)nc1-c1cc(C(C)(C)C)c(O)c(C(C)(C)C)c1
inactive: HCT-15 colon 103% | HT29 colon 106% | SNB-75 CNS 67.6% | SNB-19 CNS 87.2% | U251 CNS 97.1% | PC-3 prostate 89.3% | SK-MEL-5 melanoma 92.1% | UACC-62 melanoma 90.7% | LOX IMVI melanoma 110% | SK-MEL-28 melanoma 107% | EKVX NSCLC 92.6% | SN12C renal 100% | UO-31 renal 94.6% | TK-10 renal 101% | ACHN renal 101% | CAKI-1 renal 96.8% | A498 renal 112% | CCRF-CEM leukemia 106% | MOLT-4 leukemia 95.7%

C#Cc1cccc(Nc2ncnc3cc(OCCOC)c(OCCOC)cc23)c1
active: TK-10 renal -6.62% | CAKI-1 renal 6.29%
inactive: HCT-15 colon 39.3% | HT29 colon 53.2% | SNB-75 CNS 71.6% | SNB-19 CNS 79.8% | U251 CNS 68.8% | PC-3 prostate 73.4% | SK-MEL-5 melanoma 77.1% | UACC-62 melanoma 50.9% | LOX IMVI melanoma 47.2% | SK-MEL-28 melanoma 86.8% | EKVX NSCLC 39.6% | SN12C renal 50.5% | UO-31 renal 17.3% | ACHN renal 11.3% | A498 renal 20.2% | CCRF-CEM leukemia 71.2% | MOLT-4 leukemia 56.1%

O=C1NC(=O)[C@@H](c2cn3c4c(cccc24)CCC3)[C@@H]1c1c[nH]c2ccccc12
active: HT29 colon 0.272% | SNB-75 CNS 5.51% | U251 CNS 8.44% | SK-MEL-5 melanoma 3.82%
inactive: HCT-15 colon 16.8% | SNB-19 CNS 27.3% | PC-3 prostate 21.1% | UACC-62 melanoma 33.9% | LOX IMVI melanoma 19.2% | SK-MEL-28 melanoma 61.3% | EKVX NSCLC 31.4% | SN12C renal 31.1% | UO-31 renal 45.9% | TK-10 renal 43% | ACHN renal 35.7% | CAKI-1 renal 27% | A498 renal 11.8% | CCRF-CEM leukemia 20.9% | MOLT-4 leukemia 18.6%

N#CC[C@H](C1CCCC1)n1cc(-c2ncnc3[nH]ccc23)cn1
inactive: HCT-15 colon 89.7% | HT29 colon 62.9% | SNB-75 CNS 33.8% | SNB-19 CNS 90.7% | U251 CNS 63.9% | PC-3 prostate 59% | SK-MEL-5 melanoma 84.8% | UACC-62 melanoma 82% | LOX IMVI melanoma 55.3% | SK-MEL-28 melanoma 79.9% | EKVX NSCLC 82.7% | SN12C renal 66.3% | UO-31 renal 26.8% | TK-10 renal 41.5% | ACHN renal 52.1% | CAKI-1 renal 34.9% | A498 renal 64% | CCRF-CEM leukemia 58.5% | MOLT-4 leukemia 56.1%
